Compound activity: PubChem, several laboratories
Only some compounds are listed: those with a hit (about 2% of all), similar ones and a draw of the others.
Beta cell apopt – blocks beta cell apoptosis; INS-1E cytokine-induced death, ATP luminescence, 48 h; percent of positive-control rescue, neutral wells zero; protection from apoptosis, % (concentration not given with the values); 300,000 compounds, 0.8% hits; AID 435005;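 active = Every replicate reaches about 75%, or at least half do and their mean reaches it too, limit read from the data; inconclusive = At least half of replicates reach the limit but their mean does not; inactive = Under half of replicates reach the limit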;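 also: higher means more ATP so stronger rescue from cytokine killing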
Calb FLC – affects C. albicans growth with fluconazole; C. albicans CaCi-2 (fluconazole-resistant clinical isolate) + fluconazole, Alamar Blue growth, 48 h; growth inhibition, % (test concentration not listed); 300,000 compounds, 0.57% hits; AID 1979;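 active = growth inhibition above about 58% in most replicates, limit read from the data, passing the limit was not always enough; inconclusive = exactly half the replicates above a set limit; inactive = most replicates below a set limit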;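 also: all wells also contain fluconazole at 8 µg/ml as a sub-toxic cotreatment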
Shn3 3UTR inh – inhibitors of Schnurri-3 3'UTR reporter in osteoblasts | Clone20 osteoblast Shn3 3'UTR firefly luciferase, 24 h | inhibition, % at 12.5 µM | 360,000 compounds, 0.52% hits;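 active = mean inhibition of at least 75% with every replicate also reaching 75%; inconclusive = mean inhibition at least 75% but some replicate below; inactive = mean inhibition below 75%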
Jurkat NFkB inh – inhibitors of the PMA/ionomycin-induced NF-kB reporter in Jurkat cells | PMA/ionomycin-induced NF-kB luciferase reporter, luminescence | inhibition, % at 4 µM | 330,000 compounds, 0.53% hits | AID 435003; in the data active = inhibition above about 50%
697 NFkB inh – lowers PMA/ionomycin-induced NF-kB signal in 697 B cells. AID 435022. 697 B-cell NF-kB luciferase reporter, 16 h. 330,000 compounds, 0.33% hits. inhibition, % at 4 µM; in the data active = inhibition above about 35%
697 NFkB conf – lowers PMA/ionomycin-induced NF-kB signal in 697 B cells | AID 449746 | 697 B-cell NF-kB luciferase, 16 h | shares compounds with 697 NFkB inh | 2,000 compounds, 35% hits | inhibition, % at 4 µM; in the data active = inhibition mostly above about 28%, no sharp cut-off; inactive = mostly below about 22%
Of the large screens only hits and unclear results are named; the others gave an inactive call (follow-up assays come after a bar, where shown).

CCCN(C(=O)C1CCN(S(=O)(=O)c2ccc(OC)c(OC)c2)CC1)C1CCS(=O)(=O)C1 (stereo unspecified)	none (no result: Beta cell apopt)
Cc1nc2c(-c3ccc(F)cc3)cnn2c(N)c1-c1ccccc1	none | 697 NFkB conf inactive
Cc1ccc(/C=C/C(=O)NC(=S)Nc2ccccc2C(=O)NC2CCCCC2)cc1	none
Cc1ccc(S(=O)(=O)/C(=C\N(C)C)c2cnc(Cl)s2)cc1	697 NFkB inh 36 | 697 NFkB conf inactive
CC(C)(C)c1ccc(-c2cc(N)n[nH]2)cc1	697 NFkB inh 44 | 697 NFkB conf 45
COc1ccc(/C=N/NC(=O)c2ccc(N3CCCC3=O)cc2)cc1	none
COc1cccc(CNc2nc(NC(C)C)nc3ccsc23)c1OC	none (no result: Beta cell apopt, Calb FLC, Jurkat NFkB inh, 697 NFkB inh)
CNC(=O)CSc1nc2nn(-c3ccccc3)c(=O)c-2c2n1CCCCC2	697 NFkB inh 35.4 | 697 NFkB conf 37.7
CCCOC(=O)C[N+](C)(C)CCOC1CC2CCC1(C)C2(C)C (stereo unspecified)	none
Cc1ccccc1S(=O)(=O)NC(=O)C1(C)CCN1C(=O)Cc1cc(F)ccc1F (stereo unspecified)	none (no result: Beta cell apopt, Calb FLC, Jurkat NFkB inh, 697 NFkB inh)
C/C(N)=C(/C#N)C(=O)COC(=O)c1cc(C)n(-c2ccc(F)cc2)c1C	none | 697 NFkB conf inactive
CC(Oc1ccc(F)cc1)C(=O)Nc1ccccc1N1CCCCC1 (stereo unspecified)	none
CCc1ccc(-c2nnn(CCC(=O)OC)n2)cc1	697 NFkB inh 52 (no result: Beta cell apopt) | 697 NFkB conf 64
COc1ccccc1CCNC(=O)CNC(=O)Cc1cccc2ccccc12	none
O=C(NCCCN1CCOCC1)c1cc(-c2cccs2)on1	697 NFkB inh 48 | 697 NFkB conf inactive
NC1=NC[C@H](Cc2ccc(O)cc2)N1CCc1cc(C(F)(F)F)cc(C(F)(F)F)c1	none
CCCCN1C(=O)C(CC(=O)NCCCN(C)C)CC(C(=O)N2CCOCC2)=C1C (stereo unspecified)	none (no result: Beta cell apopt, Calb FLC, Jurkat NFkB inh, 697 NFkB inh)
CN(C)/C=C(\C#N)S(=O)(=O)c1ccc(Cl)cc1	none
CCOc1ccc(-c2noc(CCC(=O)O)n2)cc1	697 NFkB inh 62 | 697 NFkB conf 49
COc1ccc(Nc2nccc(-c3cccc(N)c3)n2)cc1	none | 697 NFkB conf inactive
CC(=O)c1ccc(N/N=C(/C(N)=O)C2=NC(C)(C)Cc3ccccc32)cc1	none | 697 NFkB conf inactive
CCc1ccc(-n2c(SCC(=O)NC3CCS(=O)(=O)C3)nc3ccccc3c2=O)cc1 (stereo unspecified)	none (no result: Calb FLC)
COc1ccc(COc2cc(-c3cccc(OC)c3)nc3ccc(NC(=O)c4ccccc4)cc23)cc1	697 NFkB inh 40 | 697 NFkB conf inactive
COc1cc2[nH]c(=S)n(CC3CCCO3)c(=O)c2cc1OC (stereo unspecified)	697 NFkB inh 37 | 697 NFkB conf inactive
CCCCC(=O)Nc1ccc(Cl)cc1F	none (no result: Beta cell apopt, Calb FLC, Jurkat NFkB inh, 697 NFkB inh)
CCCOc1ccc(C(=O)Nc2ccc(N(C)C)cc2)cc1	none
Cc1oc(-c2ccc(-c3ccccc3)cc2)nc1CN1CCN(CC(=O)N(C)C)CC1	none (no result: Beta cell apopt) | 697 NFkB conf inactive
CCN(CC(=O)Nc1c(F)cccc1F)C(=O)C1(c2ccccc2)CC1	697 NFkB inh 50 | 697 NFkB conf 19
CN1CCN(C(=O)c2cccc(-c3cccc4nccn34)c2)CC1	none (no result: Beta cell apopt, Calb FLC, Jurkat NFkB inh, 697 NFkB inh)
COc1ccc(S(=O)(=O)N2CCOCC2)cc1C(=O)NC1CCCCCC1	none (no result: Calb FLC)
Cc1ccc(N=Nc2ccc3ccccc3c2O)cc1	none | 697 NFkB conf inactive
CCOC(=O)N1CCN(C(=O)c2ccc(Cn3c(=S)[nH]c4cc(OCC)c(OCC)cc4c3=O)cc2)CC1	697 NFkB inh 37 | 697 NFkB conf inactive
O=C(CSc1ncnc2c1nnn2Cc1ccccc1)NC1CCCCC1	none
CCOC(=O)C1=C(NC(=S)NC(=O)c2ccccc2)c2ccccc2CC1C(C)C (stereo unspecified)	none | 697 NFkB conf inactive
COc1ccc(NC(=O)CN(C)C(=O)C2(c3ccccc3)CCCC2)cc1	697 NFkB inh 71.0 (no result: Calb FLC) | 697 NFkB conf 72.1
O=C(Nc1nc(-c2ccccc2)cs1)c1ccccc1NS(=O)(=O)c1ccc(F)cc1	Beta cell apopt 90.0, 697 NFkB inh 47.0 | 697 NFkB conf 52.3
COC(=O)[C@@]12CCCCN1[C@H](c1ccc(-c3cccc(Cl)c3)c(OC)c1)[C@H]1C(=O)N(C)C(=O)[C@H]12	none
CCCCn1c(N)c(N(CC(C)C)C(=O)CSCc2ccc(Cl)c(Cl)c2)c(=O)[nH]c1=O	none
N=c1c(C(=O)NC2CCCC2)cc2c(=O)n3ccccc3nc2n1CCN1CCOCC1	697 NFkB inh 49 (no result: Shn3 3UTR inh) | 697 NFkB conf 50
CCOC(=O)Cc1ccc(NC(=O)c2ccc(C(C)(C)C)cc2)cc1	697 NFkB inh 89.7 | 697 NFkB conf 64.0
COc1ccc(-c2noc(CCCC(=O)NCC3CCCO3)n2)cc1 (stereo unspecified)	697 NFkB inh 41 (no result: Beta cell apopt) | 697 NFkB conf inactive
O=C(c1ccc(F)cc1)c1ccc(N2CCCCC2)cc1	none
Cc1ccccc1CN(C)CCS(=O)(=O)c1cc(Cl)ccc1Cl	697 NFkB inh 35.9 | 697 NFkB conf inactive
COc1ccc(C(CCNC(C)c2ccccc2)C(C)C)cc1 (stereo unspecified)	none
COc1ccc(Cl)cc1C(=O)NCC(c1ccco1)N(C)C (stereo unspecified)	none
Clc1ccc(-c2csc3ncnc(Cl)c23)cc1	none (no result: Beta cell apopt)
c1csc(-c2nc(-c3ccc(-c4ccon4)s3)no2)c1	none | 697 NFkB conf inactive
Cc1ccc(Nc2nc(N)nc(-c3oc4ccccc4c3C)n2)cc1	none | 697 NFkB conf inactive
Cc1nc(NC(=O)c2ccccc2O)sc1C	none
CCCCCN(C(=O)CCC(=O)OCCOc1cccc(C)c1)c1c(N)n(CCCC)c(=O)[nH]c1=O	none (no result: Calb FLC)
O=C1NC(=O)C2(CCc3ccccc32)N1 (stereo unspecified)	none
O=c1[nH]c(NC2CCN(S(=O)(=O)c3ccccc3C(F)(F)F)CC2)nc2c1CCCC2	697 NFkB inh 44 (no result: Beta cell apopt) | 697 NFkB conf inactive
N=c1c2c(n(Cc3ccc(Cl)c(Cl)c3)c3c1CCC3)CCCC2	Beta cell apopt 102.5, 697 NFkB inh 43.6 | 697 NFkB conf 28.7
Cc1ccc(CNC(=O)c2cc(Cl)cc(Cl)c2)n1C	none
COc1ccc(C(=O)NCc2c(C)nn(Cc3ccccc3)c2C)cc1S(=O)(=O)N1CCOCC1	none (no result: Calb FLC)
COc1ccc(S(=O)(=O)N2CC(=O)Nc3ccccc32)cc1	none (no result: Beta cell apopt)
Cc1sc2ncnc(N3CCC(C(=O)Nc4nc(-c5ccc(F)cc5)cs4)CC3)c2c1C	none (no result: Beta cell apopt) | 697 NFkB conf inactive
O=C1NC(c2ccc(Cl)c([N+](=O)[O-])c2)Nc2ccccc21 (stereo unspecified)	none
CCOC(=O)/C(C#N)=C/c1cc(C)n(-c2ccc(C)cc2)c1C	none
CCCCN(C(=O)c1cc(S(=O)(=O)N2CCOCC2)ccc1N1CCOCC1)c1ccccc1	none (no result: Beta cell apopt, Calb FLC, Jurkat NFkB inh, 697 NFkB inh)
C[C@H](CO)N1C[C@H](C)[C@@H](CN(C)C(=O)Nc2ccc3c(c2)OCO3)Oc2c(NC(=O)Nc3ccc(C(F)(F)F)cc3)cccc2C1=O	697 NFkB inh 45.7 (no result: Calb FLC) | 697 NFkB conf inactive
Cc1c(Br)cccc1NC(=O)C1(C)CCN1CCc1ccccc1 (stereo unspecified)	none (no result: Beta cell apopt, Calb FLC, Jurkat NFkB inh, 697 NFkB inh)
